Experimental data as given in PubChem BioAssay (NCATS).
Inconclusive results are not listed. Values without a mark were called inactive. Active and inactive are the calls of the source. Calls follow the shape of the dose curve; as a rule, active = well fitted cell-killing curve with a large enough effect in the repeat runs; inconclusive = weak or mixed curves, or effect the other way; inactive = flat fitted curve, though single readings scatter.

Assay: qHTS assay for small molecule antagonists of the retinoid-related orphan receptor gamma (ROR-gamma) signaling pathway - cell viability counter screen (AID 720652);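 also: compound exposure lasted 16 hr before ATP read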
Details: RORgamma reporter cell line viability counter screen; series mostly up to 92.2 µM; activity change, negative = cytotoxicity: at the top concentration
Description: National Center for Advancing Translational Sciences [NCATS]
NIH Chemical Genomics Center [NCGC]
National Institutes of Environmental Health Sciences [NIEHS]
National Toxicology Program [NTP]
Nuclear steroid hormone receptors are involved in many biological processes including inflammatory responses, cell proliferation, and apoptosis. Environmental factors or compounds disrupting these nuclear receptor pathways and gene expression may promote susceptibility to immunotoxicants and autoimmune diseases. One important group of these expression factors are the retinoid-related orphan receptors. To assess compounds that may interfere with the retinoid-related orphan receptor gamma (ROR-gamma) transcription factor, a cell-based luciferase assay was used.
The CHO cell-based assay utilizes a TET-inducible ROR expression factor and ROR response element-LUC reporter gene. Reporter activity was induced using doxycycline and measured after 16hr incubation. Luminescence was read using Viewlux (PerkinElmer), where a decrease in reporter activity would show a decrease in luminescence. The cytotoxicity of the compounds against ROR response-Luc reporter gene cell line was quantified by measuring the intracellular ATP content.
1,000 cells in 4 uL/well were dispensed into white wall/solid bottom 1536-well plates using a Multidrop Combi (Thermo Scientific) dispenser. Following incubation at 37 C and 5% CO2 for 5 hr, 23 nL compound or DMSO vehicle were transferred by a pin tool, then the plates were treated with 1 ul doxycycline to induce reporter gene activity. After 16 hr incubation at 37 C and 5% CO2, 5 uL/well of CellTiter-Glo reagent (Promega) was then added to each plate using a Flying Reagent Dispenser and incubated at room temperature for 30 min. The luminescence intensity was quantified on a ViewLux plate reader (PerkinElmer).
% is scaled to controls: 0 for no effect and ±100 for the full control effect; potency is read from the fitted curve at half-maximal effect.

Row | SMILES | activity change, negative = cytotoxicity [%] | Potency
1 | CN1CCC[C@H]1c1cccnc1 | -0.523 | 
2 | Nc1ccc(O)c([N+](=O)[O-])c1 | -8.24 | 
3 | C#C[C@]1(O)CC[C@H]2[C@@H]3CCc4cc(O)ccc4[C@H]3CC[C@@]21C | -10.2 | 
4 | CCCCCCCCCCCCCCCCCC(=O)O | 2.13 | 
5 | O=C(O)/C=C\C(=O)O | -11.3 | 
6 | S=c1[nH]c2ccccc2s1 | -1.05 | 
7 | N=C1N=C(N)c2cc3ccccc3cc21 |  | 42.2 µM (active)
8 | Nc1ccc(O)c(C(=O)O)c1 | 2.33 | 
9 | COc1cc(CNC(=O)CCCC/C=C/C(C)C)ccc1O | 0.515 | 
10 | Nc1nc2ccc([N+](=O)[O-])cc2s1 | -12.8 | 
11 | c1ccc2sc(SSc3nc4ccccc4s3)nc2c1 | 12.2 | 
12 | CN(C)c1ccc(C(=C2C=CC(=[N+](C)C)C=C2)c2ccccc2)cc1 |  | 2.37 µM (active)
13 | O=C(O)c1cc(O)c(O)c(O)c1 | 5.66 | 
14 | CN(C)CCC(c1ccc(Cl)cc1)c1ccccn1 (stereo not drawn) | 4.16 | 
15 | CCCOC(=O)c1ccc(O)cc1 |  | inactive
16 | NCCO | 14 | 
17 | Nc1ccc([N+](=O)[O-])cc1O | 4.66 | 
18 | CN(C)c1ccc(N=NS(=O)(=O)O)cc1 | -6.8 | 
